# Laboratory results: PubChem BioAssay (NCI)
# About 83,000 compounds went through this panel and 20% of them were active in at least one assay; those are over-represented in the sample as a whole.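 Step 1: grow cells in 96-well plates. Step 2: add test compound at a single concentration. Step 3: incubate 48 h. Step 4: record percent growth.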 Unmarked numbers belong to inactive results. Calls of active or inactive are those of the source. How the source made its calls: active means growth percent below 10; inactive means the rest.
# How the values were obtained:
# Experiment in all cases: NCI-60 one-dose screen, 48 h (100 = growth as untreated, 0 = no growth, -100 = all killed)
# Conditions in all cases: 10 µM unless noted
# HCT-15 colon = test system: HCT-15 colon
# HT29 colon = test system: HT29 colon
# SNB-75 CNS = test system: SNB-75 CNS
# U251 CNS = test system: U251 CNS
# PC-3 prostate = test system: PC-3 prostate
# SK-MEL-5 melanoma = test system: SK-MEL-5 melanoma
# UACC-62 melanoma = test system: UACC-62 melanoma
# SK-MEL-28 melanoma = test system: SK-MEL-28 melanoma
# SK-MEL-2 melanoma = test system: SK-MEL-2 melanoma
# EKVX NSCLC = test system: EKVX NSCLC
# SN12C renal = test system: SN12C renal
# UO-31 renal = test system: UO-31 renal
# TK-10 renal = test system: TK-10 renal
# ACHN renal = test system: ACHN renal
# CAKI-1 renal = test system: CAKI-1 renal
# CCRF-CEM leukemia = test system: CCRF-CEM leukemia
# MOLT-4 leukemia = test system: MOLT-4 leukemia
# LOX IMVI melanoma = test system: LOX IMVI melanoma
# A498 renal = test system: A498 renal
SMILES,growth (HCT-15 colon),growth (HT29 colon),growth (SNB-75 CNS),growth (U251 CNS),growth (PC-3 prostate) [%],growth (SK-MEL-5 melanoma),growth (UACC-62 melanoma),growth (SK-MEL-28 melanoma),growth (SK-MEL-2 melanoma),growth (EKVX NSCLC),growth (SN12C renal),growth (UO-31 renal),growth (TK-10 renal),growth (ACHN renal),growth (CAKI-1 renal),growth (CCRF-CEM leukemia),growth (MOLT-4 leukemia),growth (LOX IMVI melanoma),growth (A498 renal)
NC(=O)c1cccc(-n2ccc3cc(NC(=O)Nc4ccc(Cl)c(Cl)c4)ccc32)n1,59.7%,60.9%,68.5%,66.7%,73.3,74.1%,83.2%,88.1%,88.3%,68.3%,86.8%,95.5%,80.7%,74.5%,57.6%,59.2%,50.7%,,
Nc1c(Br)cc(Br)cc1-c1n[nH]c(=O)[nH]c1=O,98.1%,99.7%,85.5%,100%,99,,106%,110%,,,109%,74.3%,,91.9%,86.4%,,65.8%,96.1%,91.7%
Cc1nc2nc(C(F)(F)F)[nH]c2nc1C,111%,107%,85.1%,102%,104,,102%,102%,115%,89.5%,95.4%,101%,104%,110%,98.3%,93.3%,113%,98.6%,98.7%
COC(=O)c1cc(-c2ccc(C)cc2)n(C(=O)CSc2nc3sc(C(N)=O)c(C)c3c(=O)n2Cc2ccccc2)n1,98.1%,115%,83.3%,102%,86.1,,,112%,110%,,,87.5%,106%,98.8%,97.7%,93.2%,95.1%,,-32.1% (active)
CSc1ccc(OC(C)=O)cc1C,95%,104%,94.3%,,96.6,98.8%,98.1%,110%,92.7%,,104%,77.2%,91.1%,98%,96.4%,88.5%,89.6%,95.5%,86.3%
Cc1nc(NC(=O)COc2cccc(/C=C3\COc4ccccc4C3=O)c2)sc1C,-63.8% (active),-100% (active),54.2%,-100% (active),,-81.8% (active),-18.9% (active),-61.2% (active),-77% (active),-23.3% (active),-46.1% (active),,-74.1% (active),-96.9% (active),-94.3% (active),-74.7% (active),-36.8% (active),-94.3% (active),87.2%
O=[N+]([O-])c1cc2c(cc1Br)-c1ccccc1C2,45.3%,95.9%,86.5%,98.5%,91.8,,82%,98.4%,101%,77.6%,85.1%,70.5%,126%,94.2%,76.4%,70.9%,88.8%,88.8%,95.1%
CCCCNNC(=O)c1ccc(Br)cc1,78.6%,36.9%,61.1%,61.9%,61.4,,40.9%,53.2%,44.5%,,75.1%,25.1%,,71.4%,60.1%,46.6%,42.1%,62.1%,30.2%
C[C@H]1C(=O)C23CCC1C[C@@]21O[C@@H]2C(C)(C)C=CC(=O)C23COC1=O,109%,110%,83.6%,105%,,103%,,111%,104%,,103%,81.5%,98.9%,104%,101%,71.7%,102%,93.7%,92%
O=c1[nH]c(=S)[nH]c(=O)n1Cc1cccc2ccccc12,98.3%,110%,81.8%,93.1%,92.8,,89.7%,103%,,,101%,93%,,97.7%,86.9%,105%,99.7%,94.3%,85.4%
Cc1nc(-c2ccccc2)cc2c(O)c(C(=O)N/N=C/Cc3ccccc3)[nH]c(=O)c12,106%,93.8%,90.7%,98.8%,90,,109%,115%,102%,103%,104%,95.1%,109%,104%,111%,92.4%,90.5%,95.7%,94.5%
Clc1ccc2c(N3CCN(c4ccnc(NC5CCCCC5)n4)CC3)ccnc2c1,2.81% (active),3.22% (active),65.6%,40.4%,36.7,,,36.8%,72.9%,,,22.4%,61.1%,45.5%,57.8%,8.39% (active),-3.75% (active),,-40.7% (active)
CC1=CN2C(=NC3=C(CCCC/C3=C\c3ccccc3)C2c2ccccc2)S1 (centres undefined),94.8%,91.7%,82.5%,96.5%,99.2,,83.8%,107%,,,96.3%,78.1%,,99.5%,96.3%,,99.8%,97.5%,
Cc1nc2cc(Nc3nc(Nc4ccc(F)cc4)nc(N4CCN(C)CC4)n3)ccc2n1Cc1ccccc1,-34.3% (active),-51.9% (active),-20.4% (active),,19.7,80.9%,-65.4% (active),-67.4% (active),-20.5% (active),,34.9%,-29% (active),-12.1% (active),9.69% (active),18.6%,-7.07% (active),1.11% (active),-73.6% (active),29.2%
